Our source for the composite z-score and z-score values is PubChem BioAssay.

Experiment [1] can be described thus: anti-His antibody binders, primary screen, artefact control for SMM control protein annotation, biochemical, small-molecule microarray, 635 nm fluorescence (AID 1128).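 Also: score merges feature fluorescence with signal-to-noise for each printed compound spot.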 The following applies: anti-His Alexa647 antibody binding, higher = more signal.
The test system of experiment [2] is Human papillomavirus type 1a E7 protein (residues 1-88). As to the kind of experiment: HPV1a E7 small-molecule binders, primary screen, biochemical, small-molecule microarray, residues 1-88, 635 nm (AID 1129). Conditions: small-molecule microarray binding, fluorescence 635 nm; higher = more signal.
Experiment [3] concerns the target Focal adhesion kinase 1 (Homo sapiens) (UniProt Q05397). The experiment is described as follows: small-molecule microarray binders of FAK, primary screen, biochemical, 635/667 nm fluorescence, BSA, DTT (AID 1130).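 Also: composite of spot emission at 667 nm and signal to noise over triplicate slides.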 Conditions: PTK2 binding, 635 nm fluorescence, higher = more signal.
The test system of experiment [4] is Fibrinogen (Alexa647-labelled). The experiment is described as follows: fibrinogen binders on compound microarrays, profiling panel, artefact control for SMM control-protein annotation, biochemical, small-molecule microarray, 635/667 nm fluorescence (AID 1131).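 Also: z-score merges 667 nm fluorescence with per-spot signal-to-noise over triplicate slides.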 The following applies: fibrinogen-A647 binding fluorescence, higher = more signal.
The target in experiment [5] is Follistatin (Homo sapiens) (UniProt P19883). As to the kind of experiment: follistatin binders on small-molecule microarrays, primary screen, biochemical, small-molecule microarray, 635/667 nm fluorescence (AID 1132). Conditions: FST binding, 635 nm fluorescence, higher = more signal.
Experiment [6] has as its target Fibroblast growth factor 2 (Homo sapiens) (UniProt P09038). As to the kind of experiment: FGF2 binders on small-molecule microarrays, primary screen, biochemical, small-molecule microarray, 635/667 nm fluorescence (AID 1133). The following applies: small-molecule microarray binding, FGF2, fluorescence 635/667; higher = more signal.
Experiment [7] can be described thus: mitochondrial membrane potential change in A549 cells, profiling panel, cell-based, JC-1 fluorescence, basal, 24 h, 100 nL (AID 1138).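 Also: A549 lung adenocarcinoma cells under basal conditions with no added stimulus; test concentration not given here.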 Conditions: higher = more signal.
Another experiment relates to Lefty1. As to the kind of experiment: Lefty1 binders on small-molecule microarrays, primary screen, biochemical, small-molecule microarray, 635/667 nm fluorescence (AID 1139). The following applies: small-molecule microarray binding, fluorescence 635/667; higher = more signal.
In experiment [8] the test system is wheat germ agglutinin (Triticum aestivum), Alexa647-labelled. As to the kind of experiment: wheat germ agglutinin binders on compound microarrays, profiling panel, artefact control for SMM control-protein annotation, biochemical, small-molecule microarray, 635/667 nm fluorescence (AID 1140).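 Also: score merges 667 nm feature emission with signal to noise over triplicate slides.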 Conditions: WGA-A647 binding, 635 nm fluorescence, higher = more signal.

Experiment [9] concerns the target Luciferin 4-monooxygenase (Photinus pyralis) (UniProt P08659). The experiment is described as follows: firefly luciferase enzyme inhibitors, primary screen, biochemical, luminescence, purified enzyme, 2006 set (AID 1141).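 Also: cell-free assay with purified firefly luciferase at 100 ng per well in PBS; test concentration not given here.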 Conditions: SteadyGlo luminescence, 30 min, higher = more signal, called active from +8 up or from −8 down.
In experiment [10] the test system is Wnt5a (protein binding on small-molecule microarray). As to the kind of experiment: Wnt5a binders on small-molecule microarray, primary screen, biophysical, 635/667 nm fluorescence (AID 1142).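 Also: fluorescence read at 667 nm with signal to noise per printed feature.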 Conditions: 635 nm fluorescence, higher = more signal.
Experiment [11] is described as follows: cell viability in Huh7 cells, primary screen, cytotoxicity control for HCV replication inhibitor project, CellTiter-Glo luminescence, basal, 48 h (AID 1143).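 Also: Huh7 hepatoma cells carrying a hepatitis C replication reporter with no stimulus; test concentration not given here.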 The following applies: Huh7 HCV replicon, higher = more signal, called active from +8 up or from −8 down. (ATP-based viability assays read luminescence as a measure of living cells.)
Experiment [12] is described as follows: P. aeruginosa biofilm formation inhibitors, primary screen, PAO1 strain, BacTiter-Glo luminescence, LB-PBS (AID 1144). Conditions: 12 h, higher = more signal.
Experiment [13] is described as follows: CREB reporter modulators without forskolin, primary screen, cell-based, PC12, CRE-LacZ reporter, unstimulated (AID 1145). The following applies: no forskolin, luminescence, 4.5 h, higher = more signal, called active from +8 up or from −8 down.
Experiment [14] is described as follows: CREB reporter modulators under forskolin, primary screen, cell-based, PC12, CRE-LacZ reporter, forskolin-stimulated (AID 1146).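 Also: PC12 cells with 6xCRE LacZ reporter stimulated by forskolin 10 µM; beta-galactosidase reporter signal reflecting CREB driven transcription.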 The following applies: luminescence, 4.5 h, higher = more signal, called active from +8 up or from −8 down.
In experiment [15] the target is Streptavidin (Streptomyces avidinii) (UniProt P22629). The experiment is described as follows: streptavidin binders on small-molecule microarray, primary screen, artefact control for SMM compound annotation, biophysical, 635/667 nm fluorescence (AID 1147).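 Also: signal reflects streptavidin binding to arrayed compounds as a control protein.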 The following applies: streptavidin binding, higher = more signal.
Experiment [16] in a line: small-molecule binders of probe aInhba, primary screen, biochemical, small-molecule microarray, 635/667 nm fluorescence (AID 1148).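 Also: score merges 667nm spot fluorescence with signal-to-noise for antibody binding to printed compounds.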 The following applies: higher = more signal.
In experiment [17] the target is Torsin-1A (Homo sapiens) (UniProt O14656). The experiment is described as follows: torsin A binders from cell lysate, primary screen, small-molecule microarray, wild-type, 635/667 nm (AID 1149). The following applies: COS7 hTOR1A-WT lysate, 635 nm fluorescence, higher = more signal.
For experiment [18] the target is unchanged. The experiment is described as follows: small-molecule binders of mutant TOR1A in lysate, primary screen, cell lysate, small-molecule microarray, COS7 lysate, 635/667 nm fluorescence (AID 1150).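 Also: score pools 667 nm emission and signal to noise measuring lysate protein binding.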 Conditions: COS7 hTOR1A mutant lysate, 635 nm fluorescence, higher = more signal.
Experiment [19] has as its system Sonic hedgehog protein (Shh). The experiment is described as follows: small-molecule binders of Shh protein, primary screen, biochemical, small-molecule microarray, 635/667 nm fluorescence (AID 1151).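 Also: Shh protein binding to compounds spotted on small-molecule microarray slides; score combines spot fluorescence intensity with signal-to-noise across triplicate slides.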 The following applies: small-molecule microarray binding, 635 nm fluorescence; higher = more signal.

Structures are written as SMILES. The source made the active and inactive calls. Unless noted, no rule for the calls is given here.

Luciferin 4-monooxygenase (Photinus pyralis), sequence (P08659 whole entry, looked up): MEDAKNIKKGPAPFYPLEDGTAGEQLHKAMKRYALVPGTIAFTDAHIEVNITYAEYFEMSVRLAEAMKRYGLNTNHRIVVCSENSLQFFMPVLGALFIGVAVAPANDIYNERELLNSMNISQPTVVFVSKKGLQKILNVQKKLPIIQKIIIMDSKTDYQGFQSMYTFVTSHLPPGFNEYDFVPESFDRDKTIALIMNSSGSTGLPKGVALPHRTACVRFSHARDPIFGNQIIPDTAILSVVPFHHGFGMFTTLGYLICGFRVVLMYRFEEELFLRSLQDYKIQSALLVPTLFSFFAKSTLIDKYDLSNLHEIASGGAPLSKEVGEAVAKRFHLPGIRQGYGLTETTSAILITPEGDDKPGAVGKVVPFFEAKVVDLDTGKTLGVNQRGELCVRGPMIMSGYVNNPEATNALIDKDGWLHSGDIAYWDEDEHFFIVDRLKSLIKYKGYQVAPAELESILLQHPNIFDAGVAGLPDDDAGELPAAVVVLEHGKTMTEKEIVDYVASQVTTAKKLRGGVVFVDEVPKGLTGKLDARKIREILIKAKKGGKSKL
Streptavidin (Streptomyces avidinii), sequence (P22629 whole entry, looked up): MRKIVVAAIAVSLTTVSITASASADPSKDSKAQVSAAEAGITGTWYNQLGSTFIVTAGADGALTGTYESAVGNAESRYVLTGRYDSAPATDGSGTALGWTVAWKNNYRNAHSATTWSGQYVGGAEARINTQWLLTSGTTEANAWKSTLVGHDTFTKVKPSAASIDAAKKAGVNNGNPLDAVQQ
Follistatin (Homo sapiens), sequence (P19883 whole entry, looked up): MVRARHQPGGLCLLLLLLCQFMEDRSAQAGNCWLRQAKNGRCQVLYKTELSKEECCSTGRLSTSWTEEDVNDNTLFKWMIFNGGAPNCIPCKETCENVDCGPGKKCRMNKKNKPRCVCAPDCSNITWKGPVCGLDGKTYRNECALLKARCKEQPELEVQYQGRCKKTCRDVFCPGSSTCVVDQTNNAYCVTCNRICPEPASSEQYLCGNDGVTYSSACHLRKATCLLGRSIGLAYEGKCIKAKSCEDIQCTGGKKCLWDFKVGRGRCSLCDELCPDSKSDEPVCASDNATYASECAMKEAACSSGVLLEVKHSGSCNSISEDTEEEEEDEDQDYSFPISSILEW
Focal adhesion kinase 1 (Homo sapiens), sequence (Q05397 whole entry, looked up): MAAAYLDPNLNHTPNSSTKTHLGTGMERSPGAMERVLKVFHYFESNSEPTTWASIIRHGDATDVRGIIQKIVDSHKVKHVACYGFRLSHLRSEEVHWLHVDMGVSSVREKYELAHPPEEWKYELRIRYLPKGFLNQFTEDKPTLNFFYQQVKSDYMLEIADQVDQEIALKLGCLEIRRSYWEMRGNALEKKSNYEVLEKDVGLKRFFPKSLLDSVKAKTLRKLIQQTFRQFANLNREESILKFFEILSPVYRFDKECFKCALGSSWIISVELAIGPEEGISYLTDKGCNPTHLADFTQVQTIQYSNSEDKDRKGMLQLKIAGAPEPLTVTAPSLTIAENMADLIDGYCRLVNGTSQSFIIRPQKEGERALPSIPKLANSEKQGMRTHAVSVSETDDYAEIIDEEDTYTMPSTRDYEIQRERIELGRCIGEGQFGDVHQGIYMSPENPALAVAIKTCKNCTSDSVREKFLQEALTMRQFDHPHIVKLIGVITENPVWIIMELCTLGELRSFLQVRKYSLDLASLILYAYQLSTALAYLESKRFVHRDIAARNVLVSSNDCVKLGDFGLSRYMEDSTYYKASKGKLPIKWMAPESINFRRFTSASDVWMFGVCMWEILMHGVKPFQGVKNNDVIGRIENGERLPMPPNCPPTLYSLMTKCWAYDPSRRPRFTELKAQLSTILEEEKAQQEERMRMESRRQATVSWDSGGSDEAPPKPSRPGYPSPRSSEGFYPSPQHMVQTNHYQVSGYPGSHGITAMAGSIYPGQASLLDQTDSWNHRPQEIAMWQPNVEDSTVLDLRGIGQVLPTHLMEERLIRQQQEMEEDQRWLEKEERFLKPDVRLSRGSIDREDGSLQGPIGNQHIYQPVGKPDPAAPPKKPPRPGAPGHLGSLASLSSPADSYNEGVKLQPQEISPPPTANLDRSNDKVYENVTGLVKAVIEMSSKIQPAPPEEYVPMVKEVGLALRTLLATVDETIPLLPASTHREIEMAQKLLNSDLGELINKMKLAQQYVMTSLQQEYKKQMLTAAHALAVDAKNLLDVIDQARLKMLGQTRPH
Torsin-1A (Homo sapiens), sequence (O14656 whole entry, looked up): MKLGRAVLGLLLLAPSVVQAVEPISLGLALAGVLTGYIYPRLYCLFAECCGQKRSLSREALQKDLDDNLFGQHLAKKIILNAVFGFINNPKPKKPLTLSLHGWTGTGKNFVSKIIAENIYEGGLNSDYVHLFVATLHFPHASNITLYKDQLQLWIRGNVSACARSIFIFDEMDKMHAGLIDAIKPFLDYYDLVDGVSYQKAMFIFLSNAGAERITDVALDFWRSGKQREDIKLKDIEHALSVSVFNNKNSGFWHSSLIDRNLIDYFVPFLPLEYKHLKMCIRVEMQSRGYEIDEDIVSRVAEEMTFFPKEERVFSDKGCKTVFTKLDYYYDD
Fibroblast growth factor 2 (Homo sapiens), sequence (P09038 whole entry, looked up): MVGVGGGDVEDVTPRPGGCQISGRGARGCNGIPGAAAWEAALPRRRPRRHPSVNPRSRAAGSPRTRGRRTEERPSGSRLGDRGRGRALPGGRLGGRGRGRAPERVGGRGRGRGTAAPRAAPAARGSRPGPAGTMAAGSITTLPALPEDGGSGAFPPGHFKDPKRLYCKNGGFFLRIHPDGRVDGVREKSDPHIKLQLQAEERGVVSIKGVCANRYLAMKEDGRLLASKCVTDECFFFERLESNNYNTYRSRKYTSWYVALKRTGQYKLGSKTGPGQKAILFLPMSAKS

Take `O=C1C2C=CC(C(O)c3ccc4c(c3)OCO4)N(Nc3ccc([N+](=O)[O-])cc3)C2C(=O)N1c1ccccc1` (stereo not given): the composite z-score in [1] is 1.29; in [2], 0.978; in experiment [3] it was -0.0123; in [4], 0.293; in [5] it was 0.225; in experiment [6], -0.0036. The composite z-score in the experiment with Lefty1 is 0.313; in experiment [8], 0.0897; in experiment [10] it was -0.0509; in experiment [15] it was 0.145; in experiment [16] it was -0.0178; with Torsin-1A (Homo sapiens) [17], -0.0053. The results for the composite z-score (with Torsin-1A (Homo sapiens) [18]; in experiment [19]) were 0.17 and -0.199, respectively. The z-score in experiment [7] is -0.35; in experiment [9] it was 0.382 (inactive); in [11], -0.954 (inactive); in experiment [12], 0.105 (inactive); in [13], -0.116 (inactive); in [14], -0.222 (inactive).

For `COC(=O)C[C@H]1O[C@@H](CCc2ccccc2)[C@@H](C)[C@@H]1[Si](C)(C)c1ccc(OC)cc1`, the composite z-score was -0.608 in experiment [1]; -1.35 in experiment [2]; 0.217 in experiment [3]; -0.755 in experiment [4]; 0.0222 in [5]; -0.187 in experiment [6]. Further, the composite z-score was -0.105 in the experiment on Lefty1; -0.359 in experiment [8]; 0.0073 in experiment [10]; -0.604 in [15]; -0.0963 in experiment [16]; -0.247 with Torsin-1A (Homo sapiens) [17]. In addition, the composite z-score with Torsin-1A (Homo sapiens) [18] is -0.23; in [19], -0.243. The z-score in [7] is 1.57; in [9] it was 0.301 (inactive); in [11] it was -1.76 (inactive); in experiment [12] it was 0.315 (inactive); in experiment [13] it was -0.87 (inactive); in experiment [14], -0.687 (inactive).

As for `CC(=O)n1cc(C(O)C2C=CC3C(=O)NC(=O)C3N2Nc2ccccn2)c2ccccc21` (stereo not given), the composite z-score in [1] was 0.426; in experiment [2], 0.355; in experiment [3], 1.74; in experiment [4] it was 0.0552; in experiment [5], 0.242; in [6] it was -0.219. For the same molecule, the composite z-score is -0.0259 with Lefty1; 0.0414 in [8]; 0.109 in [10]; 0.153 in experiment [15]; 0.23 in experiment [16]; 0.865 in the experiment with Torsin-1A (Homo sapiens) [17]. Moreover, the composite z-score worked out at 0.153 with Torsin-1A (Homo sapiens) [18] and 0.41 in [19]. Moreover, the z-score in experiment [7] is 0.471; in experiment [9], -1.35 (inactive); in experiment [11] it was 0.713 (inactive); in experiment [12], -0.781 (inactive); in experiment [13] it was -0.14 (inactive); in [14], 0.593 (inactive).

For the molecule `C#CCOc1ccc(C[C@@H](C(=O)OC)N(CC#C)[C@@H](/C=C/C2CC2)[C@H](O)Cc2ccccc2)cc1`, the composite z-score in experiment [1] is 0.135; in experiment [2], -0.438; in experiment [3] it was 0.0472; in experiment [4] it was -0.651; in experiment [5] it was 0.24; in experiment [6], -0.768. In addition, the composite z-score was 0.22 in the experiment on Lefty1; -1.34 in experiment [8]; -0.589 in experiment [10]; -0.57 in [15]; -0.183 in experiment [16]; -1.18 with Torsin-1A (Homo sapiens) [17]. Besides, the values for the composite z-score (in the experiment with Torsin-1A (Homo sapiens) [18]; in experiment [19]) were -0.489 and -0.34, respectively. The z-score in experiment [7] is 2.32; in experiment [9], -0.497 (inactive); in experiment [11], -2.59 (inactive); in [12] it was 0.803 (inactive); in experiment [13], 14.9 (active); in experiment [14], 1 (inactive).

For the molecule `CC(C)CCC[C@@H](C)[C@H]1CC[C@@]2(C)C3=C(CC[C@]12C)[C@@]1(C)CC[C@H](OC(=O)c2ccc(C(F)(F)F)nc2)C(C)(C)C1CC3` (stereo not given in full), the composite z-score in [1] was determined as 0.38; in experiment [2], 0.763; in experiment [3] it was 0.251; in [4] it was 0.723; in experiment [5], 0.599; in experiment [6], 0.695. In addition, the composite z-score with Lefty1 worked out at 0.666; in [8] it was 0.231; in [10], 0.0419; in [15], 0.536; in experiment [16] it was 0.0411; in the experiment with Torsin-1A (Homo sapiens) [17] it was 0.379. The composite z-score was 0.347 with Torsin-1A (Homo sapiens) [18] and 1.04 in [19]. Moreover, the z-score is 0.425 in [7]; -1.41 (inactive) in experiment [9]; -0.878 (inactive) in experiment [11]; -0.14 (inactive) in experiment [12]; 0.399 (inactive) in [13]; -0.121 (inactive) in experiment [14].
